# Species: Homo sapiens
# Test: To identify inhibition of the IFN signalling (Jak-Stat) pathway via expression of an eGFP reporter gene under the control of an IFN-stimulated response element (ISRE) containing MxA promoter.
# Type: functional
# Parameters: scale not given: direction of the effect not stated beside the values
# Details: 30 µM
row,Compound,Percent Effect
1,CC(C)c1nc(C2CCCN(C(=O)c3ccnc(N(C)C)c3)C2)no1 (centres undefined),26.1%
2,Cc1cnn(CC2CCCN2C(=O)c2cccnc2N(C)C)c1 (centres undefined),-17.9%
3,CC(NC(=O)NCc1cccc(Cl)c1)(C(=O)O)c1ccco1 (centres undefined),-2.55%
4,Cc1cnc(CN2CCCC(c3cc(C(N)=O)[nH]n3)C2)cn1 (centres undefined),6.6%
